Read-out in test [1]: Collagen I, COL1A1 (gene 1277)
Nature of the test: BSK_hDFCGF_CollagenI: BioMAP Diversity Plus: hDFCGF Assay for Collagen I Biomarker Activity (AID 2284250). As to conditions: primary human foreskin fibroblasts. In outline: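 ELISA read-out of Collagen I in human dermal foreskin fibroblast cultures, 24 h after dosing. Gain of signal versus DMSO vehicle defines activity.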

Read-out in test [2]: Plasminogen activator inhibitor-1 (PAI1), SERPINE1 (gene 5054)
Kind of test: BSK_KF3CT_PAI1: BioMAP Diversity Plus: KF3CT Assay for Plasminogen activator inhibitor-1 (PAI1) Biomarker Activity (AID 2284252). As to conditions: primary human keratinocytes with fibroblasts. In outline: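 Keratinocyte + dermal fibroblast co-culture (human primary); 24 h post-dose; PAI-1 by ELISA; gain-of-signal fit vs DMSO control.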

Read-out in test [3]: Monocyte Chemoattractant Protein-1 (MCP1), CCL2 (gene 6347)
Kind of test: BSK_IMphg_MCP1: BioMAP Diversity Plus: IMphg Assay for Monocyte Chemoattractant Protein-1 (MCP1) Biomarker Activity (AID 2284253). Particulars: primary human endothelial cells with macrophages. In outline:
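ELISA readout of MCP-1 at 24 hours in IMphg co-cultures of venular endothelial cells and macrophages, normalised to DMSO; parallel cultures stained with sulforhodamine B for overt cytotoxicity.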

Read-out in test [4]: Interleukin-8 (IL8), CXCL8 (gene 3576)
Kind of test: BSK_KF3CT_IL8: BioMAP Diversity Plus: KF3CT Assay for Interleukin-8 (IL8) Biomarker Activity (AID 2284254). As to conditions: primary human keratinocytes with fibroblasts. In outline:
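IL-8 read-out: ELISA, 24 h post-dose, human skin primary co-culture (keratinocytes + foreskin fibroblasts). DMSO = baseline; positive-direction fit.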

Read-out in test [5]: Macrophage Inflammatory Protein-1 Alpha (MIP1a), CCL3 (gene 6348)
Kind of test: BSK_IMphg_MIP1a: BioMAP Diversity Plus: IMphg Assay for Macrophage Inflammatory Protein-1 Alpha (MIP1a) Biomarker Activity (AID 2284255). As to conditions: primary human endothelial cells with macrophages. In outline:
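MIP-1a protein levels were quantified by ELISA after 24 h treatment of human endothelial cell–macrophage co-cultures, compared with DMSO. Parallel cultures were fixed with TCA and stained with 0.1% SRB to gauge overt cytotoxicity.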

Read-out in test [6]: Plasminogen activator inhibitor-1 (PAI1), SERPINE1 (gene 5054)
Nature of the test: BSK_MyoF_PAI1: BioMAP Diversity Plus: MyoF Assay for Plasminogen activator inhibitor-1 (PAI1) Biomarker Activity (AID 2284256).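 As to outcome: PAI-1 protein level measured by ELISA in fibroblast cultures.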 Particulars: primary human lung fibroblasts. In outline: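 MyoF lung fibroblasts, human primary; compound 24 h; PAI-1 ELISA; positive-direction fit vs DMSO baseline; parallel SRB total-protein staining for cytotoxicity.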

Read-out in the next test: CD69, CD69 (gene 969)
Nature of the test: BSK_IMphg_CD69: BioMAP Diversity Plus: IMphg Assay for CD69 Biomarker Activity (AID 2284257). As to conditions: primary human endothelial cells with macrophages. In short, it runs like this: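 Readout is ELISA for CD69 in primary human venular endothelial cell/macrophage co-culture, taken at 24 h post-dosing. SRB staining of parallel cultures gauged overt cytotoxicity; signal increase versus DMSO defined activity.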

Read-out in test [7]: Eotaxin 3, CCL26 (gene 10344)
Nature of the test: BSK_BF4T_Eotaxin3: BioMAP Diversity Plus: BF4T Assay for Eotaxin 3 Biomarker Activity (AID 2284258). As to conditions: primary human bronchial epithelial cells with fibroblasts. In short, it runs like this: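 ELISA measurement of Eotaxin-3 after 24 h chemical exposure in a bronchial epithelial/dermal fibroblast co-culture, with DMSO as baseline. Parallel SRB staining (0.1% SRB after 10% TCA fixation, 560 nm) flagged overt cytotoxicity.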

Read-out in test [8]: Monocyte Chemoattractant Protein-1 (MCP1), CCL2 (gene 6347)
Kind of test: BSK_BF4T_MCP1: BioMAP Diversity Plus: BF4T Assay for Monocyte Chemoattractant Protein-1 (MCP1) Biomarker Activity (AID 2284259). Particulars: primary human bronchial epithelial cells with fibroblasts. In outline: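 MCP-1 ELISA readout taken 24 h after dosing in the BF4T system (bronchial epithelial cells plus dermal fibroblasts). Parallel SRB total-protein staining flagged cytotoxicity; DMSO served as baseline, positive fitting direction.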

Read-out in test [9]: Intercellular Adhesion Molecule 1 (ICAM1), ICAM1 (gene 3383)
Kind of test: BSK_BF4T_ICAM1: BioMAP Diversity Plus: BF4T Assay for Intercellular Adhesion Molecule 1 (ICAM1) Biomarker Activity (AID 2284260). Particulars: primary human bronchial epithelial cells with fibroblasts. In short, it runs like this:
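ICAM-1 levels measured by ELISA after 24 h chemical treatment of bronchial epithelial cell/dermal fibroblast co-cultures, read against DMSO baseline. Overt cytotoxicity checked in parallel cultures by sulforhodamine B staining.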

Read-out in test [10]: Interleukin-8 (IL8), CXCL8 (gene 3576)
Kind of test: BSK_MyoF_IL8: BioMAP Diversity Plus: MyoF Assay for Interleukin-8 (IL8) Biomarker Activity (AID 2284261). Particulars: primary human lung fibroblasts. In short, it runs like this: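 Lung fibroblasts (human primary) → chemical exposure → 24 h → IL-8 measured by ELISA. Signal increase scored versus DMSO control.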

Read-out in the next test: CD90, THY1 (gene 7070)
Kind of test: BSK_BF4T_CD90: BioMAP Diversity Plus: BF4T Assay for CD90 Biomarker Activity (AID 2284262). As to conditions: primary human bronchial epithelial cells with fibroblasts. In short, it runs like this: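 CD90 levels by ELISA after 24 h treatment of human bronchial epithelial cell/dermal fibroblast cultures, analysed versus DMSO. Overt cytotoxicity checked in parallel cultures by sulforhodamine B staining.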

Read-out in test [11]: Interleukin-8 (IL8), CXCL8 (gene 3576)
Nature of the test: BSK_BF4T_IL8: BioMAP Diversity Plus: BF4T Assay for Interleukin-8 (IL8) Biomarker Activity (AID 2284263). As to conditions: primary human bronchial epithelial cells with fibroblasts. In short, it runs like this:
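Human bronchial epithelial cells with dermal fibroblasts co-culture; IL-8 measured by ELISA 24 hours after dosing, fitted vs DMSO. Cytotoxicity tracked in parallel cultures by SRB total-protein staining.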

Read-out in test [12]: Interleukin-1 alpha (IL1a), IL1A (gene 3552)
Kind of test: BSK_BF4T_IL1a: BioMAP Diversity Plus: BF4T Assay for Interleukin-1 alpha (IL1a) Biomarker Activity (AID 2284264). As to conditions: primary human bronchial epithelial cells with fibroblasts. In outline:
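ELISA read-out of IL-1α from bronchial epithelial cell/dermal fibroblast co-cultures 24 h after compound addition. Increases scored against DMSO negative control. Cytotoxicity monitored by sulforhodamine B staining of parallel cultures.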

Read-out in the next test: Decorin, DCN (gene 1634)
Nature of the test: BSK_MyoF_Decorin: BioMAP Diversity Plus: MyoF Assay for Decorin Biomarker Activity (AID 2284265). Particulars: primary human lung fibroblasts. In short, it runs like this:
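ELISA readout of decorin, 24 h post-dosing; primary human lung fibroblast (MyoF) culture; gain-of-signal fit vs DMSO baseline.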

Read-out in another test: KRT18 (gene 3875)
Nature of the test: BSK_BF4T_Keratin818: BioMAP Diversity Plus: BF4T Assay for Keratin 818 Biomarker Activity (AID 2284266). Particulars: primary human bronchial epithelial cells with fibroblasts. In short, it runs like this: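 Keratin 8/18 levels quantified by ELISA after 24 h chemical treatment of bronchial epithelial cell/dermal fibroblast co-cultures, fitted in positive direction relative to DMSO. Parallel SRB staining tracks overt cytotoxicity.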

Test [13] can be described thus: BSK_MyoF_SRB: Viability Assessment in the BioMAP Diversity Plus: MyoF Assay (AID 2284267).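 Also: total protein by SRB absorbance in parallel cultures as cytotoxicity measure.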 Particulars: primary human lung fibroblasts. In short, it runs like this: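 Lung fibroblast cultures, 24 h post-dose; fix 10% TCA, stain 0.1% SRB, read 560 nm. Signal = total protein as cytotoxicity measure; fitted relative to DMSO negative control.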
Read-out in test [14]: Matrix Metallopeptidase 1 (MMP1), MMP1 (gene 4312)
Kind of test: BSK_MyoF_MMP1: BioMAP Diversity Plus: MyoF Assay for Matrix Metallopeptidase 1 (MMP1) Biomarker Activity (AID 2284268). Particulars: primary human lung fibroblasts. In short, it runs like this:
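Cells: human lung fibroblasts. Exposure: 24 h chemical dosing. Detection: ELISA for MMP1. Analysis: upward fitting against DMSO negative control.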

Read-out in test [15]: TIMP metallopeptidase inhibitor 1 (TIMP1), TIMP1 (gene 7076)
Nature of the test: BSK_MyoF_TIMP1: BioMAP Diversity Plus: MyoF Assay for TIMP metallopeptidase inhibitor 1 (TIMP1) Biomarker Activity (AID 2284269). Particulars: primary human lung fibroblasts. In outline: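 TIMP-1 levels were determined by ELISA in human lung fibroblasts treated for 24 h. DMSO served as negative control and baseline for upward curve fitting.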

Read-out in test [16]: Interferon-inducible T-cell alpha chemoattractant (ITAC), CXCL11 (gene 6373)
Nature of the test: BSK_hDFCGF_ITAC: BioMAP Diversity Plus: hDFCGF Assay for Interferon-inducible T-cell alpha chemoattractant (ITAC) Biomarker Activity (AID 2284251). As to conditions: primary human foreskin fibroblasts. In outline:
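Measured by ELISA, the chemokine level serves as the endpoint in human skin fibroblast primary cultures 24 h after compound addition. Increases relative to DMSO-treated wells define activity.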

The text below walks through data of PubChem BioAssay (EPA / NIEHS).

“And” between values parts separate entries of the source, which are not always exact repeats. Equal values may be shown once. Some compounds were tested as several samples or in several runs, with calls that do not always agree. The source made the active and inactive calls. The calls were made as follows: active = hit-call score of the fitted dose curve at least 0.9, where 1 is the maximum; inactive = score below 0.9.

As to `C=CC(=O)OCC(F)(F)C(F)(F)C(F)(F)COC(=O)C=C`, the outcome in test [1] was “inactive”; with CD90, THY1 (gene 7070) it was “inactive”; in test [11] it was “inactive”; in test [14], “inactive”. Besides, the AC50 (as a rule, the midpoint of the concentration-response curve, whichever way the signal moves) in [2] is 22.7 µM (active) and 21.2 µM (active); in test [3] it was 37.9 µM (active) and 36.8 µM (active); in test [4] it was 14.7 µM (active) and 14.9 µM (active); in [5], 47.1 µM (active) and 48 µM (active); in [6] it was 14.2 µM (active) and 14.7 µM (active); with CD69, CD69 (gene 969) it was 54.8 µM (active) and 44 µM (active). For the same compound, the AC50 is 14.8 µM (active) and 17 µM (active) in test [7]; 15.3 µM (active) and 11.7 µM (active) in test [8]; 7.12 µM (active) and 9.76 µM (active) in [9]; 16.5 µM (active) and 14.3 µM (active) in [10]; 8.59 µM (active) with CD90, THY1 (gene 7070); 10.8 µM (active) in [11]. The AC50 in test [12] is 40.5 µM (active) and 41.3 µM (active); in the test with Decorin, DCN (gene 1634), 12.2 µM (active) and 9.13 µM (active); in the test with KRT18 (gene 3875), 45.3 µM (active) and 51.1 µM (active); in test [13], 10.6 µM (active); in test [15] it was 16.9 µM (active) and 13.9 µM (active).

Take `O=C(F)C1(F)C(F)(F)C(F)(F)C(F)(F)C(F)(F)C1(F)F`: the outcome in [1], in [16], in [2], in test [3], in test [4] and in test [5] was inactive. Moreover, the outcome in test [6] was “inactive”; in the test with CD69, CD69 (gene 969), “inactive”; in [7], “inactive”; in test [8], “inactive”; in test [9], “inactive”; in test [10], “inactive”. Also, the outcome is “inactive” with CD90, THY1 (gene 7070); “inactive” in test [11]; “inactive” in test [12]; “inactive” with Decorin, DCN (gene 1634); “inactive” with KRT18 (gene 3875); “inactive” in test [13]. In addition, the outcome in [14] and in test [15] was inactive.

For `O=C(O)C(F)(F)C(F)(F)C(F)(F)OC(F)(F)F`, the result in [1], in test [2], in [3], in [4], in test [5] and in [6] was inactive. The outcome in the test with CD69, CD69 (gene 969) was “inactive”; in test [7], “inactive”; in test [8] it was “inactive”; in [9], “inactive”; in test [10], “inactive”; with CD90, THY1 (gene 7070) it was “inactive”. Also, the outcome is “inactive” in test [11]; “inactive” in test [12]; “inactive” with Decorin, DCN (gene 1634); “inactive” with KRT18 (gene 3875); “inactive” in test [13]; “inactive” in [14]. Moreover, the outcome in [15] was inactive. In addition, the AC50 in [11] was 0.218 µM (active).

With `O=C(O)C(F)(F)C(F)(F)C(F)(F)OC(F)(C(F)(F)F)C(F)(F)F`, the result in test [1], in [2], in [3], in test [4], in [5] and in [6] was inactive. Further, the outcome with CD69, CD69 (gene 969) is “inactive”; in [7], “inactive”; in test [8], “inactive”; in test [9], “inactive”; in [10] it was “inactive”; with CD90, THY1 (gene 7070), “inactive”. Also, the outcome was “inactive” in test [11]; “inactive” in [12]; “inactive” with Decorin, DCN (gene 1634); “inactive” in the test with KRT18 (gene 3875); “inactive” in test [13]; “inactive” in test [14]. Moreover, the result in test [15] was inactive. In addition, the AC50 is 16.5 µM (active) in [4] and 5.77 µM (active) in test [8].
